Assay outcomes as filed in PubChem.
KB-V1 cytotox – qHTS assay for MDR1-selective chemotherapeutics: Primary screen using the drug-selected MDR subline cells KB-V1; AID 1347076, 2019; 3.4% of 400,000 active; Potency, µM (highest dose often 46.1 µM), hits mostly cytotoxic; KB-V1 MDR cells viability, CellTiter-Glo, 72 h; further: on the % scale 0 is the no-effect control and ±100 the full control effect; nearly all actives have a fitted effect of over 60% in size
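KB-V1, DMEM (no phenol red) + 10% FBS; cpd pin-transferred, titration series; 72 h, 37 degrees C; CellTiter-Glo, luminescence. Data normalized, curve-fit.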
ELG1 DNA repair – qHTS screen for small molecules that inhibit ELG1-dependent DNA repair in human embryonic kidney (HEK293T) cells expressing luciferase-tagged ELG1 | HEK293T ELG1-luciferase reporter, luminescence, 16 h; DNA damage induced by 5-fluorouridine | Potency, µM (series often up to 46.1 µM), without a hit: at the top dose activity change, negative = inhibition, hits mostly inhibitors | 2.3% of 330,000 active; further: on the % scale 0 is the no-effect control and ±100 the full control effect; nearly all actives have a fitted effect of over 55% in size
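Quantitative HTS, concentration-response format. 2,000 cells/well co-treated with 5-fluorouridine and compound, 16 hr in 5% CO2 at 37 °C; ONE-Glo luminescence read after 30 min.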
SW480 rereplic – A quantitative high throughput screen for small molecules that induce DNA re-replication in SW480 colon adenocarcinoma cells | SW480 DNA re-replication, Hoechst DNA content imaging, 48 h | Potency, µM (highest dose often 46.1 µM), inactives show at the highest dose re-replication activation, most hits filed as activators | 1.8% of 340,000 active; further: % of control where 0% means no effect; nearly all actives have a fitted effect of over 55% in size
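Treated cells incubate 48 hr (37 C, 5% CO2), are stained 40 min with Hoechst, and nuclear fluorescence is enumerated; a rise in nuclei with high DNA signal marks re-replication.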
KB-3-1 cytotox – qHTS assay for MDR1-selective chemotherapeutics: Primary screen using the parental adenocarcinoma cell KB-3-1; 1.4% of 400,000 active; KB-3-1 viability, CellTiter-Glo ATP luminescence, 72 h; Potency, µM (highest dose often 46.1 µM), actives largely listed as cytotoxic; AID 1347075, 2019; further: on the % scale 0 is the no-effect control and ±100 the full control effect; nearly all actives have a fitted effect of over 60% in size
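Here the drug-naive KB-3-1 line serves as comparator for MDR sub-line selectivity; cells received compound titrations, 72 h at 37 °C, then CellTiter-Glo readout.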
MCF10A rerep – A quantitative high throughput screen for small molecules that induce DNA re-replication in MCF 10a normal breast cells; 2.9% of 350,000 active; MCF 10A DNA re-replication, Hoechst nuclear intensity, 48 h; Potency, µM (titrated, usually from 46.1 µM), without a hit: top-dose activity, positive = re-replication, actives largely listed as activators; AID 624296, 2012; further: % of control where 0% means no effect; nearly all actives have a fitted effect of over 50% in size
An asterisk follows results filed as active; i = inactive; ? = inconclusive; · = not tested or not shown; [ ] = another dose, or the depositor's remark. Only some compounds are listed: those with a hit (about 8.2% of all), similar ones and a draw of the others. The call rests on the fitted dose curve; in most records, active means well fitted curve in the direction sought with a large enough effect; inconclusive means small, poorly fitted or top-dose-only effect, or another doubt; inactive means no such curve, though single readings can be large; an effect the other way counts as inactive or inconclusive. Potency means the concentration at half of the fitted maximal effect.

SMILES	KB-V1 cytotox	ELG1 DNA repair	SW480 rereplic	KB-3-1 cytotox	MCF10A rerep
O=C(O)C1CCC(=O)N1Cc1ccc(F)cc1 (stereo unspecified)	i	9%	10%	i	16µM*
CCOc1ccc(C(=O)Nc2ccc(-c3nn[nH]n3)cc2)cc1[N+](=O)[O-]	?	·	·	i	·
Cc1cccc(N(CC(=O)NCCc2ccccc2)C(=O)CCC(=O)Nc2ccccn2)c1C	?	-1%	6%	i	4%
Cc1oc(-c2ccc(C(=O)NCc3ccc(Cl)cc3)cc2)nc1CS(=O)(=O)c1ccccc1	i	·	·	i	·
CC(Sc1nnc2ccccn12)C(=O)Nc1ccc(Cl)cn1 (stereo unspecified)	i	?	-2%	i	-10%
CCOc1ccc(OCC)c(NC(=O)CSc2nc3c(c(=O)n(C)c(=O)n3C)n2C)c1	·	4%	·	·	·
Fc1cccc(Cl)c1CNCCSc1nnnn1-c1ccccc1	i	·	·	i	·
CN(C(=O)Cn1c(=O)oc2ccccc21)C1CCCCC1	i	?	3%	i	-7%
CC(C)(C)n1nnnc1C(c1cc2ccccc2o1)N(Cc1ccccc1)Cc1ccccc1 (stereo unspecified)	21µM*	·	·	?	·
O=C(Nc1ccc(Br)cc1)C1CCN(C(=O)c2ccco2)CC1	21µM*	-14%	3%	i	3%
COc1ccccc1N1CCN(C(=O)c2ccc(S(=O)(=O)N3CCCCCC3)cc2)CC1	i	15µM*	2%	i	?
Cc1ccc(NC(=O)c2ccc(C)c(S(=O)(=O)N3CCCCCC3)c2)cc1	21µM*	·	·	?	·
O=[N+]([O-])c1ccc(CN2CCCCCC2)s1	?	27%	?	23µM*	13%
O=C(NCc1ccccc1)c1cc(C2CCCCN2S(=O)(=O)c2cccs2)on1 (stereo unspecified)	i	·	·	i	·
CCc1ccc(/C=N\NC(=O)c2ccc(Br)o2)s1	18µM*	?	14%	i	1%
COc1cnc(-c2ccccn2)nc1Oc1ccc(F)cc1F	i	14%	1%	i	-10%
Cc1cccc2cc(C#N)c(NCCCn3ccnc3)nc12	15µM*	?	?	i	?
Cc1nn(-c2ccccc2)c(C)c1/C=N/NC(=O)c1cc(-c2ccccc2)n[nH]1	?	?	?	0.41µM*	?
Cn1c(=O)c2c(-c3ccccc3)n(C3CCCCC3)cc2n(C)c1=O	21µM*	4%	-5%	i	-1%
O=C(COc1ccccc1F)NCC(c1ccc(F)cc1)N1CCOCC1 (stereo unspecified)	i	-6%	-3%	?	14%
O=C(C[n+]1cc(-c2ccc(F)cc2)n2c1CCC2)Nc1nc(-c2ccc(F)cc2)cs1	i	2%	-8%	?	?
COc1ccc(C(=O)/C=C/Nc2ccccn2)c(OC)c1	?	?	-13%	i	11%
N=c1n(Cc2ccccc2)c2ccccc2n1Cc1ccccc1	18µM*	?	23µM*	?	?
O=C(NNc1nc(-c2ccccc2)c2cc(Br)ccc2n1)c1ccc(S(=O)(=O)N2CCCCC2)cc1	3.3µM*	?	15%	i	0%
Cc1ccc(NC(=O)CSC2=C(C#N)C(c3ccco3)C3=C(CC(C)(C)CC3=O)N2)cc1 (stereo unspecified)	i	?	?	i	9%
COCCCNc1nc(SCc2ccccc2)nc2sc3c(c12)CCC3	i	?	?	i	-183%[0.0737 µM]
